Assay results published in PubChem BioAssay AID463173 (ICCB-Longwood Screening Facility, Harvard Medical School, 2010).
Among all 52,000 compounds or so, about 4,300 (8.3%) were called active. Rule as the data show it: active = survival mostly below about 52% (no sharp cut-off); inactive = mostly above about 56%. Shown is part of a subset that was picked to be rich in actives.

These compounds were tested on DeltatarO mutant (assay: growth inhibition of S. aureus wild type versus tarO mutant, primary screen, teichoic acid synthesis inhibitors, RN4220, OD600 (AID 463173)). Settings: OD600, 18 h, hits give low values, screened at 18.75 µg/mL (by protocol).

Q: With CCOC(=O)c1ccccc1Nc1cc(C)nc2nc(-c3ccco3)nn12 as the compound, how does the survival read?
A: 128% (inactive)

Q: How did the survival turn out when COc1cc(OC)c(NC(=O)N2CCSc3ccccc32)cc1Cl was run?
A: 74% (inactive)

Q: For O=C(Cn1ncc2ccsc2c1=O)N1CCN(c2ccc(Cl)cc2)CC1, which survival is on record?
A: 78% (inactive)

Q: With Cc1nn(-c2ccccc2)c2sc(C(=O)N(Cc3ccco3)C(C)C(=O)NC3CCCCC3)cc12 (stereo not drawn) as the compound, how does the survival read?
A: 60% (active)

Q: CCc1[nH]nc2c1C1(C(=O)N(CC)c3ccccc31)C(C#N)=C(N)O2 (stereo not drawn) was tested. Which survival did it give?
A: 78% (inactive)

Q: For CCOC(=O)C1CCCN(S(=O)(=O)c2ccc(OC)cc2)C1 (stereo not drawn), which survival is on record?
A: 76% (inactive)

Q: How did the survival turn out when Cc1scc(CN2CCN(c3ccc(F)cc3)CC2)c1C was run?
A: 64% (inactive)

Q: How did the survival turn out when CCN(CC)S(=O)(=O)c1nnc(NC(=O)c2ccc(C(C)C)cc2)s1 was run?
A: 44% (active)

Q: Which survival does the source give for COc1ccc(NC(=O)c2oc3ccccc3c2NC(=O)c2cc(=O)c3cc(Cl)ccc3o2)cc1 here?
A: 54% (inactive)

Q: Which survival does the source give for COc1cccc(C(=O)NCC(=O)OCc2cc(=O)n3nc(C)sc3n2)c1 here?
A: 116% (inactive)

Q: COc1ccccc1Cn1ccn(Cc2c(F)cccc2Cl)c(=O)c1=O was tested. Which survival did it give?
A: 110% (inactive)

Q: For Cc1ccccc1CNC(=O)CCCn1c(=O)c2cccn2c2ccccc21, which survival is on record?
A: 68% (inactive)

Q: Which survival does the source give for CCOc1cc(CNCCSc2nnnn2-c2ccccc2)ccc1OC here?
A: 60% (inactive)

Q: How did the survival turn out when Cc1cc(C)c2c(-n3cccc3)c(C(=O)NCCc3ccccc3)sc2n1 was run?
A: 90% (inactive)

Q: For Cc1ccc(S(=O)(=O)N(CC(=O)NCCc2ccc(Cl)cc2)c2ccccc2C)cc1, which survival is on record?
A: 49% (active)

Q: With CCOc1ccc(CNC(=O)C(C)n2ncn3cccc3c2=O)cc1 (stereo not drawn) as the compound, how does the survival read?
A: 69% (inactive)

Q: Which survival does the source give for CCc1ccc2c(c1)NC(c1cccnc1)=NC(c1ccc(C(C)(C)C)cc1)=N2 here?
A: 63% (inactive)

Q: COc1ccc(Cn2ccc3nc(C)c(C(=O)N4CCN(c5ccccc5F)CC4)cc3c2=O)cc1 was tested. Which survival did it give?
A: 63% (inactive)

Q: Which survival does the source give for O=C(c1ccc(-n2cnnn2)cc1)N(C1CCCCC1)C1CCCCC1 here?
A: 93% (inactive)

Q: COc1ccccc1CNC(=O)c1cc2c(s1)-c1ccccc1OC2 was tested. Which survival did it give?
A: 61% (inactive)

Q: Which survival does the source give for O=C(CCc1cn(Cc2ccccc2Cl)c2ccccc12)NC1CCCCC1 here?
A: 71% (inactive)

Q: How did the survival turn out when CC(C)n1cc2c(c1-c1ccccc1Cl)c(=O)n(C)c(=O)n2C was run?
A: 89% (inactive)

Q: For Cc1oc(-c2ccccc2Cl)nc1CS(=O)CC(=O)N1CCN(c2cccc(C(F)(F)F)c2)CC1 (stereo not drawn), which survival is on record?
A: 131% (inactive)

Q: How did the survival turn out when COc1ccc(-c2nc(C)c(CCNC(=O)c3cc(OC)c(OC)c(OC)c3)s2)cc1OC was run?
A: 64% (inactive)

Q: CCOC(=O)c1cc(OC(=O)c2cc(OC)c(OC)c(OC)c2)n(-c2ccccc2)n1 was tested. Which survival did it give?
A: 54% (active)

Q: How did the survival turn out when COc1ccc(-c2nc(C(=O)Nc3cccc(C(C)=O)c3)nn2-c2ccc(Cl)cc2)cc1 was run?
A: 99% (inactive)
